# Values joined by “and” are separate entries in the source; they are usually repeats but may differ in a detail not shown here. Equal values may be shown once. Active and inactive are the calls of the source.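 Rule for the calls, unless noted: active = compounds whose cell count with miR-34 switched on is under 0.7 times the count with it off; inactive = the rest.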
# What was measured:
# [1] = compounds altering viability of human ES cells (AID 493140; call rule not given here;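 note: cells exposed to compounds for four days before counting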); settings: human embryonic stem cell survival screen; stronger effect = higher value
# [2] = P. berghei load reduction in hepatocytes – cell-based, HepG2, luciferase luminescence, HepG2 viability, primary screen (AID 624349; in the data active = parasite load remaining mostly below about 12%, no sharp cut-off; inactive = mostly above about 10%;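 note: 100% = mean of DMSO negative control wells on the same plate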); settings: P. berghei liver stage in HepG2, luciferase luminescence, concentration not given here; parasite load remaining: stronger effect = lower value; viability: measured here: HepG2 viability without parasites
# [3] = Wnt pathway potentiators raising nuclear beta-catenin – imaging, WNT3A-conditioned medium, mouse C2C12, NPC library, primary screen (AID 1117326; in the data active = nuclear beta-catenin stimulation mostly above about 4.2%, no sharp cut-off; inactive = mostly below about 10%); settings: stronger effect = higher value
# [4] = stimulators of insulin release from INS-1E, primary screen, cell-based, 5 mM glucose, NPC library (AID 1117329;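 active = compound raises insulin release from rat beta cells at 5 mM glucose, no numeric limit stated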); settings: rat INS-1E insulin secretion, at 10 µM, stronger effect = higher value
# [5] = growth inhibition of GSK3B-pretreated HCT116 cells – cell-based, CellTiter-Glo, 0.2 to 20 µM (AID 1117336;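 active = compounds lowering colon cancer cell viability after pretreatment blocking the GSK3B kinase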); settings: HCT116 viability after GSK3B inhibitor, at 20 µM, stronger effect = higher value
# [6] = inhibition of endothelial tube formation, primary screen, imaging, VEGF stimulated, CD31 staining, tube area, NPC library (AID 1117340;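 active = compound that reduces growth-factor-driven endothelial tube area in a mixed cell culture, no cutoff stated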); settings: VEGF-stimulated ADSC/ECFC co-culture, at 10 µM, stronger effect = higher value
# [7] = GLP1 release stimulators, primary, NCI-H716, NPC library (AID 1117341;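 active = compound raises GLP1 secretion from the human gut endocrine cells, with no numeric limit stated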); settings: NCI-H716 cells, at 10 µM, stronger effect = higher value
# [8] = HCT116 colon cancer cell growth inhibition, primary screen, CellTiter-Glo luminescence, NPC library (AID 1117342;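 active = compounds that lower survival of HCT116 colon cancer cells in the luminescence readout, no numeric limit stated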); settings: at 20 µM (top of the series)
# [9] = reduced SW480 viability measured with CellTiter-Glo, NPC library, primary (AID 1117343;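 active = compounds that lower viability of the colon cancer cells in the luminescence readout, with no numeric limit stated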); settings: CellTiter-Glo luminescence; at 20 µM (top of the series) unless noted
# [10] = NPC library primary testing for decreased DLD-1 cell viability via CellTiter-Glo (AID 1117346;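 active = compounds that lower survival of DLD-1 colon cancer cells in the luminescence readout, no cutoff given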); settings: DLD-1 viability, CellTiter-Glo luminescence; at 20 µM (top of the series)
# [11] = EMT-state selective cytotoxicity in co-culture – imaging, PC-3E GFP, TEM4-18 mCherry, primary screen (AID 1345086;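 active = compounds killing one labelled cell type while sparing the other, by normalised counts and ratio limits, not self-fluorescent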;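 for all read-outs here: cells exposed to compound for 72 h before imaging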;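 for red/green cell ratio (normalised): normalised mesenchymal count divided by normalised epithelial count so high means epithelial killing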); settings: PC-3E GFP / TEM4-18 mCherry co-culture, imaging cell counts, at 1 µM; for red/green cell ratio (normalised): actives lie on both sides, counts scaled to control wells, 1 = unselective
# [12] = viability loss with induced miR-34 in A549 – imaging, A549 dox-inducible miR-34, nuclei and caspase counts, primary screen (AID 1347080); settings: A549 miR-34 inducible, Hoechst nuclei count, 48 h
# [13] = MELAS cybrid and Rieske KO viability enhancers – cell-based, MELAS cybrids, Rieske KO mouse fibroblasts, CellTiter-Glo, primary screen (AID 1508586;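 active = mean z-score across replicates of 1.96 or higher in either the MELAS or the Rieske mutant cell line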;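 note: z relative to plate mean and SD of compound and empty wells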); settings: low glucose
# [14] = target: NAD(+) hydrolase SARM1 (Homo sapiens) (UniProt Q6SZW1); experiment: blocking NAD cleavage by SARM1 SAM-TIR – cell lysate, NAD-Glo luminescence (AID 1508614;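 active = compound whose remaining NAD level is above about 45 nM, limit read from the data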;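 note: higher remaining NAD means stronger inhibition of SARM1 NADase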); settings: SAM-TIR HEK293T lysate NADase, at 1 µM, stronger effect = higher value
# NAD(+) hydrolase SARM1 (Homo sapiens), sequence (Q6SZW1 whole entry, looked up): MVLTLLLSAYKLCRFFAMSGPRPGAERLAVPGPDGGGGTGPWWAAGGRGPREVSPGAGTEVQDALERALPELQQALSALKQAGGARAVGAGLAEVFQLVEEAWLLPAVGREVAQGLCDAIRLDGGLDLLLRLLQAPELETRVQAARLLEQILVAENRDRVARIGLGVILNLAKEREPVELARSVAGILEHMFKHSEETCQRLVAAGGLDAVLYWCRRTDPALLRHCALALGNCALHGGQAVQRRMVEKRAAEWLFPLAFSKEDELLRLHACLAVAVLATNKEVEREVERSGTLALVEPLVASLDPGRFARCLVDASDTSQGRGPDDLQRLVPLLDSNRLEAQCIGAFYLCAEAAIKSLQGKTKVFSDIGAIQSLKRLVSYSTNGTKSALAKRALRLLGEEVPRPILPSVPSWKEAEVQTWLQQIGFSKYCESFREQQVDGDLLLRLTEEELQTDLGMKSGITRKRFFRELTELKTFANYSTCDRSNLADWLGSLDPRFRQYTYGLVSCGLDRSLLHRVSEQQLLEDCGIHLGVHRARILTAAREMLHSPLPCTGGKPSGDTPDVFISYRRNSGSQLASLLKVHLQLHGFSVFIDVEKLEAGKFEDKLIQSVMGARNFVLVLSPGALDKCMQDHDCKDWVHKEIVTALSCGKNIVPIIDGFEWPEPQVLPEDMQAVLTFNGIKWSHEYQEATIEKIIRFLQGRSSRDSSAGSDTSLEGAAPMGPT
# [15] = growth inhibition, single agent or in combination, cell-based, chromothripsis tumors, cisplatin or BGB combos (AID 1671449; in the data active = inhibition above about 80%;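 note: cells exposed for 96 hours; 0% = vehicle DMSO and 100% = killing by high DMSO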); settings: LFS_MB_P medulloblastoma cells
# [16] = growth inhibition, single agent and combos, cell-based, chromothripsis tumors, cisplatin or BGB combos (AID 1671450; in the data active = inhibition above about 80%;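 note: cells exposed to compound for four days; 0% = vehicle DMSO and 100% = cell killing by high DMSO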); settings: HDN33 neuroblastoma cells, stronger effect = higher value
# [17] = growth inhibition, single agents and combos, ICB984, cell-based, cisplatin or BGB combos, synergistic combos for chromothripsis tumors (AID 1671451; call rule not given here;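 note: cells exposed for 96 hours before readout; 0% = vehicle DMSO and 100% = killing by high DMSO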); settings: ICB984 medulloblastoma cells, drug combinations, stronger effect = higher value
# [18] = growth inhibition, single agents and combos, HTB85, cell-based, BGB or cisplatin IC20 combos, synergistic combos for chromothripsis tumors (AID 1671453; in the data active = inhibition above about 80%;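 note: cells exposed for 96 hours before readout; 0% = vehicle DMSO and 100% = high DMSO killing control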); settings: HTB85 osteosarcoma cells, drug combinations, stronger effect = higher value
# [19] = growth inhibition, MDA-MB-436, cell-based, BGB or cisplatin combos, synergistic combos for chromothripsis tumors (AID 1671458; call rule not given here;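 note: cells exposed for 96 hours; 0% = vehicle DMSO and 100% = killing by high DMSO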); settings: MDA-MB-436 breast carcinoma growth inhibition, drug combinations, stronger effect = higher value
# [20] = measured here: epithelial PC-3E GFP cell survival
# [21] = measured here: mesenchymal TEM4-18 mCherry cell survival
# [22] = stronger effect = lower value, cell number ratio, induced over uninduced
# [23] = measured here: relative caspase fold change +Dox/-Dox
# [24] = measured here: total cells with miR-34 induction, stronger effect = lower value
# [25] = measured here: total cells without miR-34 induction
# [26] = MELAS cybrid survival, CellTiter-Glo 48 h, stronger effect = higher value
# [27] = Rieske KO mouse fibroblast survival, CellTiter-Glo 72 h
compound,measurement,setting,value
CC(C)(Oc1ccc(C2CC2(Cl)Cl)cc1)C(=O)O (centres undefined),survival,[1],3.17 (inactive)
same,parasite load remaining,[2],67% (inactive)
same,viability,[2],69.5%
same,nuclear beta-catenin stimulation,[3]; at 10 µM,-1.2% (inactive)
same,nuclear beta-catenin stimulation,"[3]; stimulation, at 2 µM",-1%
same,insulin secretion stimulation,[4],-1.6% (inactive)
same,viability decrease,[5],0.1% (inactive)
same,tube area decrease,[6],-3% (inactive)
same,GLP1 secretion stimulation,[7],1.4% (active)
same,inhibition of viability,[8],-3.5% (inactive)
same,viability decrease (inhibition),[9],-7.2% (inactive)
same,viability decrease (inhibition),[10],-11.1% (inactive)
same,red/green cell ratio (normalised),[11],1.11 (inactive)
same,normalised cell number,[11]; [20],1.15
same,normalised cell number,[11]; [21],1.28
same,fold change,[12]; [22],1.01 (inactive) and 0.95 (inactive) and 0.923 (inactive)
same,fold change,[12]; [23],2.14 and 0.705 and 0.604
same,cell count,[12]; [24],9720 and 9780 and 8880
same,cell count,[12]; [25],9650 and 10300 and 9610
same,z-score,[13]; [26],-0.289 (inactive) and 0.864 (inactive)
same,z-score,[13]; [27],-0.625 and 0.179
same,remaining NAD,[14],10 nM (inactive)
CC(C)Cn1cnc2c(N)nc3ccccc3c21,parasite load remaining,[2],11.9% (inactive)
same,viability,[2],62.5%
same,nuclear beta-catenin stimulation,[3]; at 10 µM,1.6% (inactive)
same,nuclear beta-catenin stimulation,"[3]; stimulation, at 2 µM",0.2%
same,insulin secretion stimulation,[4],0% (inactive)
same,viability decrease,[5],-1.15% (inactive)
same,tube area decrease,[6],-3.6% (inactive)
same,GLP1 secretion stimulation,[7],0.6% (inactive)
same,inhibition of viability,[8],-6.6% (inactive)
same,viability decrease (inhibition),[9],49.5% (inactive)
same,viability decrease (inhibition),[10],0.7% (inactive)
same,red/green cell ratio (normalised),[11],1.33 (inactive)
same,normalised cell number,[11]; [20],1.11
same,normalised cell number,[11]; [21],1.48
same,fold change,[12]; [22],0.846 (inactive)
same,fold change,[12]; [23],0.971
same,cell count,[12]; [24],9200
same,cell count,[12]; [25],10900
same,z-score,[13]; [26],0.0496 (inactive) and 0.611 (inactive)
same,z-score,[13]; [27],0.716 and 0.772
same,remaining NAD,[14],10 nM (inactive)
Clc1ccc(C(Cn2ccnc2)OCc2ccsc2Cl)c(Cl)c1 (centres undefined),parasite load remaining,[2],37.3% (inactive) and 6.58% (inactive)
same,viability,[2],97.8% and 62%
same,nuclear beta-catenin stimulation,[3]; at 10 µM,4.5% (inactive)
same,nuclear beta-catenin stimulation,"[3]; stimulation, at 2 µM",0.7%
same,insulin secretion stimulation,[4],0.9% (inactive)
same,viability decrease,[5],100% (active)
same,tube area decrease,[6],110% (active)
same,GLP1 secretion stimulation,[7],10.8% (inactive)
same,inhibition of viability,[8],100% (active)
same,viability decrease (inhibition),[9],123% (active)
same,viability decrease (inhibition),[10],103% (active)
same,red/green cell ratio (normalised),[11],1.15 (inactive)
same,normalised cell number,[11]; [20],0.85
same,normalised cell number,[11]; [21],0.97
same,fold change,[12]; [22],0.919 (inactive) and 0.86 (inactive) and 0.892 (inactive)
same,fold change,[12]; [23],0.876 and 3.84 and 1.06
same,cell count,[12]; [24],7290 and 10300 and 7120
same,cell count,[12]; [25],7930 and 12000 and 7980
same,z-score,[13]; [26],-0.0566 (inactive) and 0.885 (inactive) and 0.0763 (inactive)
same,z-score,[13]; [27],-0.152 and 0.306 and -0.538
same,remaining NAD,[14],10 nM (inactive)
O=C(O)c1cc(=O)[nH]c(=O)[nH]1,nuclear beta-catenin stimulation,[3]; at 10 µM,2.7% (inactive)
same,nuclear beta-catenin stimulation,"[3]; stimulation, at 2 µM",1.2%
same,insulin secretion stimulation,[4],-0.7% (inactive)
same,viability decrease,[5],0.3% (inactive)
same,tube area decrease,[6],-4.9% (inactive)
same,GLP1 secretion stimulation,[7],2.6% (inactive)
same,inhibition of viability,[8],1.8% (inactive)
same,viability decrease (inhibition),[9],18.7% (inactive)
same,viability decrease (inhibition),[10],0.25% (inactive)
same,red/green cell ratio (normalised),[11],0.81 (inactive)
same,normalised cell number,[11]; [20],1.22
same,normalised cell number,[11]; [21],0.99
same,fold change,[12]; [22],0.909 (inactive) and 0.91 (inactive)
same,fold change,[12]; [23],0.683 and 0.794
same,cell count,[12]; [24],8860 and 8140
same,cell count,[12]; [25],9750 and 8950
same,z-score,[13]; [26],-0.414 (inactive)
same,z-score,[13]; [27],-0.146
same,remaining NAD,[14],10 nM (inactive)
same,inhibition,"[15]; at 0.5 µM, stronger effect = higher value",-14.8% (inactive) and 6.04% (inactive)
same,inhibition,"[15]; measured here: combination with BGB IC20, at 0.005 µM",-3.6% and -6.88%
same,inhibition,"[15]; measured here: combination with BGB IC40, at 0.005 µM",28.3% and -31.4%
same,inhibition,"[15]; measured here: combination with BGB IC40, at 0.05 µM",-7.85% and -7.79%
same,inhibition,"[15]; measured here: combination with cisplatin, at 0.5 µM, stronger effect = higher value",-24.1% and -4.55%
same,inhibition,"[15]; measured here: combination with cisplatin, at 5 µM, stronger effect = higher value",-5.53% and -40.7%
same,inhibition,"[16]; BGB combo, at 5 µM",13.5% and -51.1%
same,inhibition,[16]; at 0.5 µM,15.1% (inactive) and -24.6% (inactive)
same,inhibition,"[16]; cisplatin combo, at 5 µM",14.4% and -17.2%
same,inhibition,"[16]; measured here: with BGB IC20 combination, at 0.5 µM",10.5% and -14.2%
same,inhibition,"[16]; measured here: with cisplatin IC20 combination, at 0.5 µM",24.7% and -33.5%
same,inhibition,"[16]; single agent, at 5 µM",12.4% and -40.1%
same,inhibition,"[17]; BGB IC20 combo, at 0.005 µM",-7.3% and -18.5%
same,inhibition,"[17]; BGB IC40 combo, at 0.005 µM",-15.2% and -60.1%
same,inhibition,"[17]; BGB IC40 combo, at 0.05 µM",9.75% and -38.4%
same,inhibition,[17]; at 0.5 µM,7.77% (inactive) and -27.4% (inactive)
same,inhibition,"[17]; cisplatin combo, at 0.05 µM",9.75% and -43.9%
same,inhibition,"[17]; cisplatin combo, at 0.5 µM",-1.72% and -34.4%
same,inhibition,"[17]; cisplatin combo, at 5 µM",27.1% and -45.2%
same,inhibition,"[17]; measured here: 5 uM single agent, at 5 µM",8.32% and 10.3%
same,inhibition,[18]; at 0.5 µM,5.03% (inactive) and -15.1% (inactive)
same,inhibition,"[18]; measured here: with BGB IC20, at 0.5 µM",-2.41% and -19.2%
same,inhibition,"[18]; measured here: with BGB IC20, at 5 µM",15.1% and -5.19%
same,inhibition,"[18]; measured here: with cisplatin IC20, at 0.5 µM",6.2% and -21.8%
same,inhibition,"[18]; measured here: with cisplatin IC20, at 5 µM",13% and -19.1%
same,inhibition,"[18]; single agent, at 5 µM",16% and -13.4%
same,inhibition,[19]; at 0.5 µM,2.87% (inactive) and -29.1% (inactive)
same,inhibition,"[19]; measured here: BGB combination, at 0.5 µM",7.16% and -31.6%
same,inhibition,"[19]; measured here: BGB combination, at 5 µM",4.32% and -38.3%
same,inhibition,"[19]; measured here: cisplatin combination, at 0.5 µM",-8.53% and -32.8%
same,inhibition,"[19]; measured here: cisplatin combination, at 5 µM",21.8% and -35.6%

# Source: PubChem BioAssay
